Measured values: the supplement of paper PMC5734697

system: Caenorhabditis elegans; assay: growth (movement index) relative to DMSO control, secondary screen (log2 fold change); higher = more growth (less anthelmintic activity); conditions: 10 µM, 5 days, 20 °C, stage: L1 start
Experimental: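 C. elegans growth assay: synchronised L1 larvae (~20 per well) in S-complete medium with HB101 E. coli were grown in 96-well plates with Pathogen Box compound at 10 µM (1% DMSO) for 5 days at 20 °C. Motility/growth was quantified by whole-plate movie imaging (INVAPP/Paragon movement index). The score is the log2 fold change of the median movement of 5 replicate wells (on different plates) relative to DMSO-only wells. The secondary screen retested the top 20 hits with the same library material (n = 5, 10 µM).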

| Compound | growth (log2) |
| --- | --- |
| CCc1nn(C)c(C(=O)NCc2ccc(Oc3ccc(C)cc3)cc2)c1Cl | -10.6 |
| CC1(C)OB(O)c2ccc(C3=NOC(c4cc(Cl)c(F)c(Cl)c4)(C(F)(F)F)C3)cc21 (configuration not stated) | -0.316 |
